Compounds with a hit are over-represented: about 0.86% of the library has one in this group of screens.
AmpC inh no detg: qHTS Inhibitors of AmpC Beta-Lactamase (assay without detergent). P00811. AmpC nitrocefin hydrolysis, absorbance 480 nm, 0.0001% Triton. Potency, µM (top dose mostly 57.1 µM), inactives show at the top dose activity change, negative = inhibition, usual class: inhibitors. hit rate 0.52% among 330,000;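 further: plate controls were no compound for no effect and no enzyme for full effect; nearly all actives have a fitted effect of over 20% in size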
Target sequence (P00811 whole entry, looked up): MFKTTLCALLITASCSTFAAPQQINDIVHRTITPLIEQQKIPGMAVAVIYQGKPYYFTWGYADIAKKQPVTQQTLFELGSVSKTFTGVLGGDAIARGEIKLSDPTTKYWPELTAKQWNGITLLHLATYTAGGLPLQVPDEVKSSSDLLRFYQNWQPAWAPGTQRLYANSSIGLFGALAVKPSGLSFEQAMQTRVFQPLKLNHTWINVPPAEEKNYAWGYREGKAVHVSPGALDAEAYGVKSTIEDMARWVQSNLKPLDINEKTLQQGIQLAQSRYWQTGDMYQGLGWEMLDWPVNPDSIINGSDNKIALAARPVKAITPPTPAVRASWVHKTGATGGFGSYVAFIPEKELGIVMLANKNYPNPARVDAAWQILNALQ
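20 mM phosphate pH 7.0 + 0.01% (detergent screen) or 0.0001% Triton X-100; 5.3 nM AmpC reagent; cpd preinc 15 min RT; nitrocefin (800 uM stock) to start; A480 q20 s × 4 min; Activity was normalised to no-enzyme and no-compound control wells.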
AmpC detergent: qHTS Inhibitors of AmpC Beta-Lactamase (assay with detergent). P00811. AmpC hydrolysis of nitrocefin, absorbance 480 nm, 0.01% Triton. Potency, µM (top dose mostly 114 µM), for the others: at the top dose activity change, negative = inhibition, hits mostly inhibitors. hit rate 0.041% among 370,000. AID 485294, 2010;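 further: 0% = no-compound wells and -100% = no-enzyme wells; nearly all actives have a fitted effect of over 25% in size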
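AmpC (5.3 nM in the dispensed reagent) in 20 mM phosphate pH 7.0 with 0.01% (detergent screen) or 0.0001% Triton X-100 was preincubated with compounds for 15 min at room temperature. Nitrocefin was then added from an 800 uM solution, and hydrolysis was followed at 480 nm.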
NS1 function inh: qHTS Assay for Inhibitors of Influenza NS1 Protein Function; Potency, µM (highest dose often 46.1 µM), inactives show at the top dose activity, positive = more growth; AID 2326, 2010; hit rate 0.4% among 270,000; calls by dose curve; further: actives are rising curves; nearly all actives have a fitted effect of over 50% in size
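In this qHTS, NS1 from influenza A is expressed in budding yeast, where it slows growth. Cells are switched from glucose to 2% galactose medium (pH 6.0, -URA), treated with compound, and growth recovery is read at OD600.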
AMA1-RON2 inh: qHTS for Inhibitors of AMA1-RON; Towards Development of Antimalarial Drug Lead: Primary Screen; Potency, µM (top dose mostly 58.2 µM), for the others: top-dose activity change, negative = inhibition, actives largely listed as inhibitors; Plasmodium falciparum AMA1 (3D7) - RON2 peptide interaction; AID 720542, 2013; hit rate 0.2% among 360,000; AlphaScreen AMA1-biotinylated RON2 peptide binding;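 further: 0% = vehicle wells and -100% = peptide control; nearly all actives have a fitted effect of over 45% in size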
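AMA1 (3D7) with his tag at 25 nM final met compounds first, then biotinylated RON2 peptide at 25 nM; detection used donor plus acceptor beads, 10 µg/mL apiece, read by AlphaScreen after 30 min at room temperature.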
An asterisk follows results filed as active; ? = inconclusive; · = no result shown; [ ] = another dose, or the depositor's remark. Unless noted, the call rests on the fitted dose curve; in most records, active means well fitted curve in the direction sought with a large enough effect; inconclusive means small, poorly fitted or top-dose-only effect, or another doubt; inactive means no such curve, though single readings can be large; an effect the other way counts as inactive or inconclusive. Potency means the concentration at half of the fitted maximal effect.

SMILES	AmpC inh no detg	AmpC detergent	NS1 function inh	AMA1-RON2 inh
COc1ccc(/C=N/OCC(=O)N=Nc2c(O)[nH]c3ccc(Br)cc23)cc1OC	3.2µM*	0%	20%	-14%
O=C1c2c(O)ccc(O)c2C(=O)c2c(NCCNCCO)ccc(NCCNCCO)c21	29%	-22%	-44%	10µM*
COC(=O)CN1C(=O)CC(C)(C)S(=O)c2ccccc21 (stereo not given)	1.3µM*	?	9%	-2%
Cc1ccc(CNC(=O)CSc2ccc(-c3ccccn3)nn2)cc1	-12%	6%	·	?
O=c1[nH]c(=S)[nH]c2c1C(c1ccc(Br)cc1)c1c([nH]c(=S)[nH]c1=O)O2	-41%	?	10%	35µM*
CN(C)CCNc1c(N)c(=O)oc2ccccc12	102%	-5%	6%	41%
CC(C)c1ccc(C(=O)NC(=S)Nc2ccc3[nH]c(=O)[nH]c3c2)cc1	8.9µM*	1%	4%	29%
CCOc1ccc(S(=O)(=O)N(C(=O)c2ccncc2)c2ccc3oc(C)c(C(=O)OC)c3c2)cc1	·	-10%	·	·
Nc1ccc(O)cc1C(=O)OCC(=O)C12CC3CC(CC(C3)C1)C2	13µM*	7%	2%	-22%
Cc1cccc(-c2nc3c4ccccc4n(CC(=O)Nc4cccc(F)c4)c(=O)n3n2)c1	·	6%	·	·
O=C(NNc1cc(Cl)ccc1Cl)c1cccs1	-26%	3%	-7%	-21%
COc1ccccc1N/C(N)=N/c1nc(CSc2ccc(C)cc2)cc(=O)[nH]1	14µM*	?	11%	36%
O=C(CC1C(=O)N(c2ccc(Cl)cc2)C(=S)N1CCc1ccncc1)Nc1ccc(F)cc1 (stereo not given)	35%	-9%	17%	0%
O=C(C=Cc1ccccc1)c1cc(Br)ccc1O	·	·	·	1%
Cc1cccc(NC(=O)c2c(C)cc(C)nc2SCC(=O)Nc2c(C)cc(C)cc2C)c1	·	2%	·	·
CCOC(=O)c1c(NC(=O)C(C)OC(=O)c2ccc(NC(=O)CC#N)cc2)sc2c1CCCC2 (stereo not given)	28µM*	-13%	·	-1%
O=C(NCCc1ccc(F)cc1)C(=O)NCC(c1cccs1)S(=O)(=O)c1ccc(Cl)cc1 (stereo not given)	·	3%	·	·
CS(=O)(=O)N1CCN(c2ccccc2NC(=S)NC(=O)c2cccs2)CC1	-16%	-2%	6%	-2%
O=S1(=O)c2ccccc2N(Cc2cccc(F)c2)c2ccccc21	·	0%	·	·
O=C(Nc1sccc1C(=O)N1CCOCC1)c1cccnc1	-1%	-7%	5%	-1%
Cc1c(C#N)c(N)nc(Cl)c1C#N	3%	1%	·	-6%
Cn1c(=O)[nH]c(=O)c2c1nc(CN1CCN(c3cccc(Cl)c3)CC1)n2Cc1ccccc1Cl	45µM*	?	-66%	-1%
Oc1ccc(Nc2ccc3ccccc3c2)cc1	·	·	·	14µM*
Cc1ccc(O)c(C(=O)CC(=O)c2cccc(F)c2)c1	20µM*	-5%	-163%	39%
Cc1ccc(Cn2c(CNC(=O)c3cccc(C)c3)nc3ccccc32)cc1	·	17%	·	·
SMILES	AmpC inh no detg	AmpC detergent	NS1 function inh	AMA1-RON2 inh
NS(=O)(=O)c1ccc(CCNC(=O)CSc2ccccc2)cc1	-33%	-2%	5%	-4%
O=C(COC(=O)c1ccccc1Nc1ccccc1)Nc1ccccc1	7.1µM*	?	-5%	15%
COc1cccc(Nc2ncnc3nc[nH]c23)c1	3.2µM*	?	13%	-8%
COc1ccc(-c2nnnn2CCc2ccccc2)cc1	0.2µM*	3%	-19%	-6%
O=C(OCC(=O)N1CCOCC1)c1cc(-c2ccccc2)nc2ccccc12	148%	·	·	22%
O=c1c2ccccc2sc2ccccc12	·	·	·	26%
COc1cc2c(cc1NC(=O)Nc1ccc(F)cc1)oc1ccccc12	14µM*	?	12%	0%
O=C(NCCc1ccccc1Cl)c1ccc(Cn2c(=O)c3cccn3c3cccnc32)cc1	·	-11%	·	·
O=C(COC(=O)c1cncc(Br)c1)NCC12CC3CC(CC(C3)C1)C2	4%	-6%	·	-8%
CCOC(=O)c1c(NC(=O)C(C)OC(=O)C2=COCCO2)sc2c1CCCC2 (stereo not given)	5%	-9%	·	1%
COc1ccc(CC(=O)Nc2cccc(C(=O)O)c2C)cc1	4µM*	2%	?	-1%
CCN(CC)S(=O)(=O)c1ccc2[nH]c(=O)cc(C(=O)Nc3ccccc3N3CCOCC3)c2c1	29%	5%	·	5%
CC(C)Oc1ccccc1/C=N/Nc1ccccc1[N+](=O)[O-]	-24%	-5%	-12%	7.1µM*
COc1ccc2c(CC(=O)OCC(=O)Nc3ccc(S(N)(=O)=O)cc3)coc2c1	10µM*	-8%	-3%	-10%
c1cncc(C2SCCCS2)c1	·	·	·	-8%
CCn1c2ccccc2c2cc(CN3CCN(Cc4cc(OC)ccc4O)CC3)ccc21	63%	-11%	·	13µM*
CC1(C)Cc2cccc(OCC(=O)Nc3cc(S(C)(=O)=O)ccc3Cl)c2O1	53%	3%	·	11%
COc1ccc(NC(=O)c2cc3c([nH]c4ccccc43)c(C)n2)cc1	8.9µM*	-7%	-7%	126%
CCC(C)NC(=O)C1CCC(CNS(=O)(=O)c2ccc(Cl)cc2)CC1 (stereo not given)	·	7%	·	·
Cc1[nH]c(=O)[nH]c(=O)c1CSCC(=O)OCC(=O)Nc1ccccn1	-7%	-7%	-61%	9%
CC(=O)Nc1ccc(NC2=C/C(=N/S(=O)(=O)c3cccs3)c3ccccc3C2=O)cc1	-24%	-13%	·	-26%
O=[N+]([O-])c1ccc(CNCc2cc(Cl)ccc2O)cc1	3.2µM*	-4%	·	67%
CCN(CC)S(=O)(=O)c1ccc(NC(=O)c2nn(C)c3c2CSc2ccccc2-3)cc1	·	-5%	·	·
COC(=O)CN1C(=O)c2cccc3cccc1c23	-9%	-7%	-9%	9%
CC(=NNC(=S)N1CCN(C2CCCCCC2)CC1)c1ccccn1	·	·	·	14µM*
SMILES	AmpC inh no detg	AmpC detergent	NS1 function inh	AMA1-RON2 inh
Cc1cc(C)c(NC(=O)C[C@H](CC(=O)O)c2cccc3ccccc23)c(C(=O)N2CCC3(CCCC3)CC2)c1	·	·	10µM*	·
CCCSc1nc2c(c(=O)n(C)c(=O)n2C)n1C	-9%	-13%	0%	0%
CCOc1ccc(NC(=O)N2CCC(NC(=O)C(Cc3ccccc3OC)NC(C)=O)CC2)cc1 (stereo not given)	-4%	-9%	6%	-2%
COc1ccc(OC)c(N2C(=O)/C(=C/c3ccco3)C(=O)NC2=S)c1	18µM*	50µM*	10%	?
COc1ccc(/C=C2/C(=O)N(Cc3ccccc3)N=C2C)cc1	1%	-5%	1%	-8%
CN(C)S(=O)(=O)c1cccc(NC(=S)NNC(=O)c2cc3ccccc3cc2O)c1	25µM*	-1%	·	73%
CC(C)CN(C(=O)COC(=O)c1ccccc1SCC(=O)N1CCCC1)C1CCS(=O)(=O)C1 (stereo not given)	·	·	·	10µM*

Bioassay records from PubChem.
